According to ChEMBL document CHEMBL3433997, “St. Jude Leishmania screening dataset” (2016):

Experiments:
Type in all cases: functional
[1] = molecular target: Solute carrier family 2, facilitated glucose transporter member 1 (Homo sapiens) (UniProt P11166); test: ST_JUDE_LEISH: Cytotoxicity at 2uM final concentration against transgenic Leishmania Mexicana promastigotes LmGLUT1 that are glucose transport deficient and complemented with the human glucose transporter GLUT1. Activity is measured by DNA content using SYBR green in vitro
[2] = molecular target: Hexose transporter 1 (Plasmodium falciparum) (UniProt O97467); test: ST_JUDE_LEISH: Cytotoxicity at 2uM final concentration against transgenic Leishmania Mexicana promastigotes LmPfHT that are glucose transport deficient and complemented with the Plasmodium falciparum hexose transporter. Activity is measured by DNA content using SYBR green in vitro
[3] = molecular target: Glucose transporter (Leishmania mexicana) (UniProt O61059); test: ST_JUDE_LEISH: Cytotoxicity at 2uM final concentration against transgenic Leishmania Mexicana promastigotes LmGT2 that are glucose transport deficient and complemented with the L. Mexicana glucose transporter 2. Activity is measured by DNA content using SYBR green in vitro

Chain of Solute carrier family 2, facilitated glucose transporter member 1 (Homo sapiens) (P11166 whole entry): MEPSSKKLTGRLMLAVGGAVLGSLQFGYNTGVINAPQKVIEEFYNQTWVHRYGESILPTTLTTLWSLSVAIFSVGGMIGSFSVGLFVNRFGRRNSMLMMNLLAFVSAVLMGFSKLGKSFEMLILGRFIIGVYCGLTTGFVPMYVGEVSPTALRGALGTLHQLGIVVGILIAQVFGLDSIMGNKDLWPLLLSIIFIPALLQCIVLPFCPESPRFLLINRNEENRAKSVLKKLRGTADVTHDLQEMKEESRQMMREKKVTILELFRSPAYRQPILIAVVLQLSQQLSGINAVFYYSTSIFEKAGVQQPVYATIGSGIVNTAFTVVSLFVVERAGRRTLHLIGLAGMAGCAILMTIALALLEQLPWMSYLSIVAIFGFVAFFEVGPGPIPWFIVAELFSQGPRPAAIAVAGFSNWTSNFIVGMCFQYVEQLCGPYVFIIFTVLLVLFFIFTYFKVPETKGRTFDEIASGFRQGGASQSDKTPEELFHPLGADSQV

Compound	inhibition [1] [%]	inhibition [2] [%]	inhibition [3] [%]
Cc1cc(CN2CCC(N3CC(c4ccccc4)(c4ccccc4)OCC3=O)C2)ccc1O (configuration not stated)	0.59	0.87	-3.65
c1ccc2[nH]c(-c3ccc(-c4ccc(CN5CCN(c6ccncc6)CC5)cc4)s3)nc2c1	6.21	6.05	1.74
CCN(CC(C)O)C(=O)c1ccc(-c2ccc(-c3nc4cccc(C)c4[nH]3)cc2)cc1 (configuration not stated)	6.07	-2.57	0.55
CCOc1cc(C(=O)NC2CCN(Cc3ccccc3)C2)ccc1-c1nc2cc(Cl)ccc2[nH]1 (configuration not stated)	6.92	3.47	6.92
